This excerpt belongs to a sample that is enriched for hits.
TDP1 cell noCPT – qHTS for Inhibitors of human tyrosyl-DNA phosphodiesterase 1 (TDP1): qHTS in cells in absence of CPT; actives 15% (n = 420,000); Potency, µM (titrated, usually from 46.2 µM), for the others: at the highest dose activity change, negative = growth inhibition, most hits filed as inhibitors; AID 686978, 2013; DT40 Tdp1-/- hTDP1 cells, no CPT, ATP luminescence, 48 h; further: potency means the concentration at half of the fitted maximal effect; nearly all actives have a fitted effect of over 55% in size
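Readout: luminescence from CellTiter-Glo after 30 min in the dark at RT. Cells: DT40 Tdp1-/- with stable hTDP1, 400/well. Exposure: compounds alone, ≥48 hr, 37 °C.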
DT40 TDP1 CPT – growth inhibition of DT40 Tdp1-/-;hTDP1 cells with camptothecin (screen for TDP1 inhibitors). AID 686979. Potency, µM (titrated, usually from 46.2 µM), without a hit: at the highest dose activity change, negative = growth inhibition, hits mostly inhibitors. actives 12% (n = 420,000). chicken DT40 Tdp1-/-;hTDP1 cells + 20 nM CPT, ATP luminescence, 48 h; further: potency means the concentration at half of the fitted maximal effect; nearly all actives have a fitted effect of over 55% in size
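Cell growth measured by CellTiter-Glo luminescence after a minimum 48 h, 37 C compound exposure with 20 nM CPT in Tdp1-knockout DT40 cells stably expressing hTDP1, seeded 400/well; qHTS titration format.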
IL1B secr inh – inhibitors of inflammasome signaling (IL-1 beta secretion). THP-1 LPS/ATP IL-1B secretion, AlphaLISA, 16 h; active compounds read low. activity change, % at 57.5 µM. actives 4.7% (n = 360,000); in the data active means activity change below about -50%; inconclusive means mostly about -30% to -49%
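Secreted IL-1B measured by AlphaLISA bead assay after 16 h compound exposure of THP-1 cells; compounds (final up to 57.5 uM) added 1 h before LPS (250 ng/mL) and ATP (1.25 mM) stimulation; lower signal means less secretion.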
HT1080NT lethal – kills 2HG-producing HT-1080-NT fibrosarcoma cells; HT-1080-NT fibrosarcoma viability, CellTiter-Glo ATP luminescence, 48 h; Potency, µM (titrated, usually from 46.1 µM), inactives show at the top dose activity, negative = less viability, hits mostly cytotoxic; actives 1.6% (n = 360,000); AID 686970;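 further: NT is the 2HG producing partner of a matched IDH1 knockdown line; potency means the concentration at half of the fitted maximal effect; 0% = DMSO-treated cells and -100% = media-only wells without cells; nearly all actives have a fitted effect of over 55% in size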
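Fibrosarcoma NT cells, 750 per well in 5% FBS RPMI, were exposed to compound for 48 hours. Viability: CellTiter-Glo luminescence.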
12-LOX inh – blocks human arachidonate 12S-lipoxygenase; P18054; purified 12hLO, xylenol orange hydroperoxide absorbance; Potency, µM (doses to about 108 µM), for inactives: top-dose activity change, negative = inhibition, most hits filed as inhibitors; actives 1.1% (n = 580,000); AID 1671190; further: potency means the concentration at half of the fitted maximal effect
Target sequence (P18054 whole entry, looked up): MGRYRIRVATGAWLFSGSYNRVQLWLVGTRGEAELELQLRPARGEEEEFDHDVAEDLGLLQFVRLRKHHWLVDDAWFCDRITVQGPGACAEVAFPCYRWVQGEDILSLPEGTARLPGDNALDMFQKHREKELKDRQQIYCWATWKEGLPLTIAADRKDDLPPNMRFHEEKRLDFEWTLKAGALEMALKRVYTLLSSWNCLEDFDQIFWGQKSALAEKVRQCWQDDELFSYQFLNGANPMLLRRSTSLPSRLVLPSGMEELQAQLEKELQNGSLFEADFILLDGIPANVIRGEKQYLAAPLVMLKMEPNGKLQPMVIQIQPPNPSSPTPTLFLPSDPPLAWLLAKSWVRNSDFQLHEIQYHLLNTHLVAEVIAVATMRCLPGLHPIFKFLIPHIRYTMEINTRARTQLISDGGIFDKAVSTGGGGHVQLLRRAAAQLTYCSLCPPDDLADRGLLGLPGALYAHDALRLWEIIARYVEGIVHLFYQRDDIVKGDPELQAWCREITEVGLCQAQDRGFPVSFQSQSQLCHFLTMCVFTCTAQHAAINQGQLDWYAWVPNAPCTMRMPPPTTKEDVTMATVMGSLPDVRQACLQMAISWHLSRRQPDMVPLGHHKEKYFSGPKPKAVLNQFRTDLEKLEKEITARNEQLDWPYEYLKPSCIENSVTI
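Purified human 12hLO (150 nM final) in 25 mM Hepes, 0.01% Triton X-100, pH 7.0 was preincubated 15 min at room temperature with compound. Then 40 uM arachidonic acid was added, 30 min. Hydroperoxide was read by Fe-XO absorbance ratio 573/405 nm.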
HT1080 IDH1KD tx – kills HT-1080 cells with IDH1 knockdown. HT-1080 IDH1 knockdown viability, ATP luminescence, 48 h. Potency, µM (titrated, usually from 46.1 µM), without a hit: top-dose activity, negative = toxicity, most hits filed as cytotoxic. actives 2% (n = 360,000);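 further: potency means the concentration at half of the fitted maximal effect; 0% = DMSO wells and -100% = cell-free medium wells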
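% activity derives from luminescence (CellTiter-Glo), normalised to DMSO and no-cell wells. HT-1080-IDH1KD cells, 750/well, had 48 h compound exposure at 37 °C.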
Starred values were filed as active, the others as inactive; ? = inconclusive; · = not tested or not shown; ! = not confirmed by another sample; [ ] = dose if it differs, or a comment. Unless noted, the call rests on the fitted dose curve; in most records, active means well fitted curve in the direction sought with a large enough effect; inconclusive means small, poorly fitted or top-dose-only effect, or another doubt; inactive means no such curve, though single readings can be large; an effect the other way counts as inactive or inconclusive. Unless noted, on the % scale 0 is the no-effect control and ±100 the full control effect.

SMILES	TDP1 cell noCPT	DT40 TDP1 CPT	IL1B secr inh	HT1080NT lethal	12-LOX inh	HT1080 IDH1KD tx
CCN1CCCC1CN(Cc1cc2cc(OC)ccc2[nH]c1=O)C(=O)NCc1ccccc1 (stereo unspecified)	-9.5%	?	-6.0	-1.3%	-6.1%	0.7%
Cc1ccc(NC(=O)c2ccc(Cl)cc2[N+](=O)[O-])nc1	3.26µM*	3.26µM*	36.7	5.8µM*	-29.8%	4.61µM*
Cc1ccccc1S(=O)Cc1ccc(C(=O)N2CCN(c3cccc(C)c3C)CC2)o1 (stereo unspecified)	0.82µM*	0.651µM*	·	·	5.7%	·
COC(=O)N1C(=O)[C@](c2ccc(OC)cc2)(C(C)C)N1C(=O)OC	16.4µM*	20.6µM*	-91.8*	-2.7%	-48.4%	0.3%
O=C(NNc1cccc(Cl)n1)Nc1ccccc1F	-25.7%	-15.8%	4.6	-1.2%	-3.9%	-0.4%
CCCCCCCCN1C(=O)[C@H](CC(=O)NCCCC)C[C@@]2(C(=O)OC)CC(C)(C)CC=C12	11.6µM*	10.3µM*	15.2	?	?	?
CCn1c2ccccc2c2nc3cc(OC)c(OC)cc3nc21	13µM*	13µM*	-52.2*	?	?	?
CCC(C)(C)C1CCc2[nH]nc(C(=O)NN)c2C1 (stereo unspecified)	?	-21.8%	-17.8	-14.9%	-0.7%	?
Cc1nc(-c2c3n(c(=O)n(CC(=O)Nc4ccc(F)c(Cl)c4)c2=O)CCCCC3)no1	·	·	·	·	-6.1%	·
Cc1cccc(N(C(=O)c2snc(C(N)=O)c2N)C(C(=O)NC2CCCC2)c2ccc(C)o2)c1 (stereo unspecified)	14.6µM*	18.4µM*	-18.3	?	-1.3%	-27.2%
CC1(Cc2ccc(Cl)c(Cl)c2)C(=O)Nc2ccc(S(=O)(=O)NC3CCCCC3)cc21 (stereo unspecified)	?	?	-17.4	?	?	?
NC(=O)CN1CCCC(C(=O)N2CCC(O)(c3cccnc3)CC2)C1 (stereo unspecified)	·	·	·	·	35.0%	·
Oc1cc2c(cc1O)C(c1ccccc1)CNCC2 (stereo unspecified)	25.9µM*!	?	-1.6	-29.8%	?	-22.6%
N#CCCn1nc(-c2ccc(Br)cc2)cc1Nc1ccccc1NC(=O)C(F)(F)F	?	?	-77.9*	?	-29.9%	?
Cc1nc2cccnc2n1CC1CCCN(S(=O)(=O)c2ccc(F)cc2F)C1 (stereo unspecified)	·	·	·	·	3.0%	·
Cc1ccnn1CCC(=O)N[C@@H]1COCC[C@H]1Oc1ccc(C(N)=O)cc1	·	·	·	·	49.5%	·
CCc1nc2ccc(C(=O)N(C)CCN(C)C)cn2c1N(C)Cc1cc2ccccc2s1	?	?	?	16.4µM*	9.0%	?
O=S(=O)(c1ccc(NC(=S)N/N=C/c2ccc(Oc3ccccc3)cc2)cc1)N1CCOCC1	-11.6%	7.1%	6.5	11.5%	?	6.2%
CN1CC(=O)N/C1=N/C(=O)Nc1cccc(Cl)c1	-0.4%	-1.7%	·	·	-2.4%[22.9 µM]	·
CCOc1ccc(CCNC(=O)c2oc3c(c2C)-c2[nH]ncc2CC3)cc1OCC	?	?	-2.9	0.0%	9.5%	5.3%
Cc1sc(NC(=O)C2CCCCC2)c(C#N)c1-c1ccccc1	-23.6%	-4.4%	21.8	11.9%	?	4.5%
CSC1=C(C#N)C(=O)NC(c2ccc(Cl)cc2)S1 (stereo unspecified)	16.4µM*	?	?	-1.6%	0.0%	-3.5%
CC(C)(C)c1ccc(Oc2nc3ccccn3c(=O)c2/C=C(\C#N)c2nc3ccccc3[nH]2)cc1	-2.7%	1.5%	·	·	-13.4%	·
